The structures appear in SMILES notation. “And” between values parts separate entries of the source, which are not always exact repeats. Equal entries are not always repeated. Compounds without any hit were thinned out: in the full panel of roughly 83,000, 20% have a hit.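 Single-concentration screen, 48 h exposure, 96-well plates. Endpoint: percent growth. Below 10 = active.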 Unmarked numbers belong to inactive results. The source made the active and inactive calls.

The record followed here is PubChem BioAssay (NCI).

Common to all, as to test: NCI-60 one-dose screen, 48 h (100 = growth as untreated, 0 = no growth, -100 = all killed)
The test system of test [1] is T-47D breast. The conditions noted are these: 10 µM unless noted.
The subject of test [2] is BT-549 breast. Particulars: 10 µM unless noted.
In test [3] the test system is MDA-MB-435 melanoma. The conditions noted are these: 10 µM unless noted.
Test [4] relates to SW-620 colon. Particulars: 10 µM unless noted.
Test [5] deals with MCF7 breast.
Test [6] has as its system HCT-116 colon. The conditions noted are these: 10 µM unless noted.
The test system of test [7] is HCC-2998 colon. The conditions noted are these: 10 µM unless noted.
Test [8] deals with KM12 colon. The conditions noted are these: 10 µM unless noted.

As to `CCc1ccccc1-n1[nH]c(C)c(C=N)c1=O`, the growth in test [1] was 126%; in test [2] it was 108%; in test [3], 104%; in test [4], 106%; in test [5] (10 µM unless noted) it was 94.1%; in test [6], 120%. Besides, the growth was 118% in test [7] and 102% in test [8].

As to `COc1ccc(CCN=Cc2ccc(Cl)cc2)cc1OC`, the growth in test [1] is 97%; in test [2] it was 107%; in test [3], 113%; in test [4] it was 102%; in test [5] (10 µM unless noted), 96.1%; in test [6], 104%. Moreover, the results for the growth in test [7] and in test [8] were 105% and 102%, respectively.

Take `COC1C(OC(N)=O)C(O)C(Oc2ccc3c(O)c(NC(=O)c4ccc(O)c(CC=C(C)C)c4)c(=O)oc3c2C)OC1(C)C` (centres undefined): the growth in test [1] is 106% and 94.8%; in test [2] it was 112% and 97.8%; in test [3], 98.6% and 98.8%; in test [4], 104% and 92.7%; in test [5] (10 µM unless noted), 96.8% and 93.4%; in test [6], 96.8% and 101%. For the same compound, the growth in test [7] was 107% and 96.6%; in test [8], 110% and 101%.

As to `ON=C(C1CCCCC1)C1CCCCC1`, the growth was 87.3% in test [1]; 108% in test [2]; 103% in test [3]; 102% in test [4]; 93.3% in test [5] (10 µM unless noted); 100% in test [6]. In addition, the growth in test [7] is 109%; in test [8] it was 95.5%.

Regarding `O=C(NC(CSSCC(NC(=O)OCc1ccccc1)C(=O)O)C(=O)O)OCc1ccccc1` (centres undefined), the growth in test [1] was 79.1% and 82.4%; in test [2], 109% and 81.3%; in test [3], 96% and 100%; in test [4], 94.3% and 106%; in test [5] (10 µM unless noted) it was 94.3% and 93.2%; in test [6], 98.4% and 74.7%. The growth was 110% and 96.2% in test [7]; 95.4% and 106% in test [8].

For the compound `Cc1c(Cl)cc(Cl)c(N)c1Cl`, the growth in test [1] is 104%; in test [2], 112%; in test [3] it was 104%; in test [4] it was 101%; in test [5] (10 µM unless noted) it was 98.6%; in test [6], 103%. The growth in test [7] was 113%; in test [8], 114%.

`C#CCOC(=O)C(N)CS` (centres undefined): the growth in test [1] was 119%; in test [2] it was 108%; in test [3], 96.6%; in test [4], 97.1%; in test [5] (10 µM), 93%; in test [5] (100 µM) it was 90.4% and 76.4%. Also, the growth in test [6] is 101%; in test [7], 107%; in test [8], 102%.

As to `CC(=O)c1cc2ccccc2o1`, the growth in test [1] was 100%; in test [2], 97.2%; in test [3], 109%; in test [4], 112%; in test [5] (10 µM unless noted) it was 95.6%; in test [6], 100%. In addition, the growth in test [7] and in test [8] was 109% each time.

Turning to `CN(C)CC(CN(C)C)C(O)c1ccccc1` (centres undefined), the growth in test [1] is 95.2%; in test [2], 101%; in test [3], 112%; in test [4], 111%; in test [5] (10 µM unless noted) it was 98.5%; in test [6], 101%. The results for the growth in test [7] and in test [8] were 111% and 102%, respectively.

Take `CCN(CC)C(CC(=O)c1ccccc1)C(=O)c1ccccc1` (centres undefined): the growth in test [1] is 77.8%; in test [2] it was 102%; in test [3], 99.2%; in test [4], -7.93% (active); in test [5] (10 µM unless noted), 53.2%; in test [6] it was 92%. Also, the growth in test [7] is 108%; in test [8], 109%.

As to `OC(CC(c1ccccc1)c1cccc2ccccc12)(c1ccccc1)c1ccccc1` (centres undefined), the growth is 64% and 81.8% in test [1]; 88.4% in test [2]; 96.9% and 88.9% in test [3]; 77% and 80.9% in test [4]; 79.1% and 79.3% in test [5] (10 µM unless noted); 58.9% and 46.3% in test [6]. Moreover, the growth is 98.9% and 88.1% in test [7]; 89.2% and 90.9% in test [8].
